The target in the first test is PRB2. The test is described as follows: pooled miR-30 sensor sort-seq; sequence = guide strand. The conditions noted are these: shRNA.
Regarding TTTGGGACTTGTTGTCTCCTTG, the sensor-assay potency score (higher = more potent) was -0.1. On the same count and under the same terms, under TTGAGGATTGTTGCCTTCTTGT stands -0.928. Sequence TGGCTTTCCTGCTATTAGGGAG came in with a sensor-assay potency score (higher = more potent) of -0.778. As to TCGAGAACTTCGGGACTTGTTG, the sensor-assay potency score (higher = more potent) was -0.988. On the same count and under the same terms, under TCGGGACTTGTTGTCTCCTTGT stands -0.96.

The next test addresses PRDM11. The test is described as above. The conditions noted are these: shRNA.
For TTTCTTCTTCTTAGCTTGGGGG, the sensor-assay potency score (higher = more potent) was -0.807. TTCTGGGTTATCCAGAACCTGC had a sensor-assay potency score (higher = more potent) of -1.79. The sequence TTGCACACTGACTGTAGGCGTC returned a sensor-assay potency score (higher = more potent) of -0.555. The same measure, in the same setting: under TCCGACAATAATCTCATCCAAA stands -1.56; under TCATCCAAACCAACTTACCTGC, -0.593; under TGTTGTTGCACACTGACTGTAG, 0.562. In turn, TATATTCTGCACACCATGGGTC registered a sensor-assay potency score (higher = more potent) of 0.141.

Regarding TTTTCTTCTTCTTAGCTTGGGG, the sensor-assay potency score (higher = more potent) was -0.102. Take TTGTTGTTGCACACTGACTGTA: the sensor-assay potency score (higher = more potent) was -0.0431. Take TAAGCATGTCTAATTCTGCCTG: the sensor-assay potency score (higher = more potent) was -0.386. The same measure, in the same setting: as for TAATTCTGCCTGGAGCTCCCGA, the figure is -0.672; as for TTCTTCTTCTTAGCTTGGGGGT, -0.763.

Another test has as its target PREB. The description is as above. The following applies: shRNA.
Regarding TTGCACTGTGAAGAGTCGCAGG, the sensor-assay potency score (higher = more potent) was -0.529. On the same count and under the same terms, as for ATCGGAGCTAAAGTCTGTCTGC, the figure is -0.682; as for TAAAGTCTGTCTGCACCGCCTG, -0.668; as for TTCACTGACATCGAGGCAGGAG, 0.301. TTGAACTCCAGAACCTTCTCCA registered a sensor-assay potency score (higher = more potent) of 0.863.

TAAGGGTAGACTACCTAGGAAC came in with a sensor-assay potency score (higher = more potent) of -1.26. Same read-out and setting: as for TTCTGCAGTGGATCGGAGCTAA, the figure is 0.0919; as for AAAGTCTGTCTGCACCGCCTGC, -1.08. Same read-out and setting: as for TTCTTTATGCCTGTCTTGGCGG, the figure is -0.991; as for TTCGTGGGCTTTGAACTCCAGA, -1.33; as for TTGTGGGGAATTTGCACTGTGA, -0.563. On to TTGATGTGCCTGGAAGCGCAGG, for which the sensor-assay potency score (higher = more potent) was -0.963.

A further test addresses PRKAR1B. Described as above. The following applies: shRNA.
TAACGCTGAATGTTCCTCTTGA yielded a sensor-assay potency score (higher = more potent) of 0.692. TTTCTCTCCATCTTCAAACTGG came in with a sensor-assay potency score (higher = more potent) of -0.327. TACACCTCGGCACTCACGCCTC: the sensor-assay potency score (higher = more potent) is -1.12.

In the case of TTGATCAACGACATAGAAGTTG, the sensor-assay potency score (higher = more potent) was -0.313. Still for that read-out and setting: under TTGCTGTATAACAGTCTCCCCA stands -0.886; under TCTAGGATGGAGACCTTGCTGA, -0.482; under TCCATCTTCAAACTGGACGGGC, -0.749.

TTCCTTCTCCAGCTTCTCGAAG: the sensor-assay potency score (higher = more potent) was -1.27. Same read-out and setting: as for AACTCCTCGTACATCTTGCGTT, the figure is -1.1; as for TATAACAGTCTCCCCAGCGATG, -1.57.

With TGCTGTATAACAGTCTCCCCAG, the sensor-assay potency score (higher = more potent) is -0.318.

Source of the values: the OligoGym collection.
Note: reference of the scale not given here.
